SSB-PriA inh – K. pneumoniae PriA-SSBct interaction inhibition; 0.6% of 430,000 active; inhibition, % at 33 µM; AlphaScreen SSBct-PriA binding, biotinylated peptide; AID 1272365; in the data active = inhibition mostly above about 37%, no sharp cut-off; inactive = mostly below about 20%;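 also: plate controls were negative control peptide for no effect and reference peptide for full effect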
GDH-TPI inh – counter-screen for M. tuberculosis FBA inhibitors: GDH-TPI coupled enzymes | GDH-TPI coupled enzyme counterscreen, NADH absorbance | inhibition, % at 4.8 µM | 1.2% of 360,000 active; in the data active = inhibition above about 30%;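 also: 0% = DMSO wells and 100% = wells lacking the enzyme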
Rv3671c protease – inhibitors of M. tuberculosis serine protease Rv3671c; P9WHR9; inhibition, % at 5.96 µM; 0.048% of 320,000 active; AID 2606; in the data active = inhibition above about 38%;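 also: extracellular domain of Rv3671c used as enzyme; 0% = enzyme with DMSO and 100% = no enzyme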
Target sequence (P9WHR9 whole entry, looked up, the tested form may be a part): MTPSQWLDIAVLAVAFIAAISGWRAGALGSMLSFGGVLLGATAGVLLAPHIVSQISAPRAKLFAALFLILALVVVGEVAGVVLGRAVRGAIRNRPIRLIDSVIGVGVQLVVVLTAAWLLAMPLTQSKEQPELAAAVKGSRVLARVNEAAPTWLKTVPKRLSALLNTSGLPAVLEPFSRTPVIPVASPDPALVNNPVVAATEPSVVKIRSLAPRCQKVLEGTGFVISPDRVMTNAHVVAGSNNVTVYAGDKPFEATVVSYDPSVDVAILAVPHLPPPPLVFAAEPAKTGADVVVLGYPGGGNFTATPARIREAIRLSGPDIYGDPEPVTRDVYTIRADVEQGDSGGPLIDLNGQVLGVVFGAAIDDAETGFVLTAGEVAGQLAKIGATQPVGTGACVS
FBA Mtb inh – Mtb fructose-bisphosphate aldolase inhibition. P9WQA3. purified M. tuberculosis FBA, fluorescence read-out. inhibition, % at 1 µM. 2.3% of 360,000 active. AID 588726; in the data active = inhibition above about 27%;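 also: 0% = vehicle and 100% = reference inhibitor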
Target sequence (P9WQA3 whole entry, looked up): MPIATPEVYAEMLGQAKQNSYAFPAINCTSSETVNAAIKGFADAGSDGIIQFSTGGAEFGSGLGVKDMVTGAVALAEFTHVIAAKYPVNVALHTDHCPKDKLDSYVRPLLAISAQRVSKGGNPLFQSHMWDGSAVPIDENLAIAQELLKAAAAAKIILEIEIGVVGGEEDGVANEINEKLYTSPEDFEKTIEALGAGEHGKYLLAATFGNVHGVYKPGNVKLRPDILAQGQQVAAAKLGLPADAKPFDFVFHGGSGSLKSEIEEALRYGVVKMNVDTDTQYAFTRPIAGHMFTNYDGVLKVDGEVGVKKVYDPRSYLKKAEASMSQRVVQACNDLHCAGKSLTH
Mtb UGM inh – Mtb UDP-galactopyranose mutase inhibition; inhibition, % at 10 µM; purified UGM, fluorescence polarization probe displacement; AID 504406; 0.06% of 320,000 active; in the data active = inhibition above about 10%, passing the limit was not always enough
Mtb bLac sens – beta-lactam sensitization of Mtb H37Rv. M. tuberculosis H37Rv growth with meropenem, percent inhibition. 0.27% of 330,000 active. inhibition, % at 25 µM; call rule not given here;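 also: growth measured after seven days incubation then overnight dye step; 0% = bacteria only wells and 100% = bacteria with antibiotic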
Starred values were filed as active, the others as inactive; i = inactive; ? = inconclusive; / = no result given; + = active, no number; ! = not confirmed by another sample. Shown are actives, neighbours in structure and some others; about 3.2% of the full set was active somewhere.

SMILES | SSB-PriA inh | GDH-TPI inh | Rv3671c protease | FBA Mtb inh | Mtb UGM inh | Mtb bLac sens
COc1ccc(CC2S/C(=N/N=C/c3ccccc3O)NC2=O)cc1 (stereo not given) | / | 36.7* | 6.7 | -0.4 | -0.7 | 98.7
COC(=O)Cn1c(=NC(=O)c2ccnn2C)sc2cc(S(C)(=O)=O)ccc21 | -7.0 | / | / | / | / | /
CN1CCN(CCCNC(=O)c2ccc3c(c2)N(Cc2ccccc2)CCS3)CC1 | 9.0 | 8.9 | 2.5 | 189.6* | 1.1 | 3.8
CCC(=O)OCOc1ccc(/C=C2/CCC(CN(C)C)C2=O)cc1 (stereo not given) | -6.2 | 31.9* | / | -1.6 | / | /
CCNC(=O)Nc1ccc2c(c1)c(=O)n(C)n2Cc1ccc(Cl)cc1 | / | 11.1 | / | + | / | /
Cc1ccc2c(c1)c1c(c(=O)n(-c3ccccc3C)c(=O)n1CC(=O)NCC1CCCO1)n2C (stereo not given) | -3.0 | -2.5 | 5.4 | + | 0.4 | 5.3
CC(C)Oc1cc(CN)ccn1 | -11.0 | / | / | / | / | /
COc1ccc(NC(=O)NCC2CCN(Cc3cccs3)CC2)c(OC)c1 | 3.0 | / | / | / | / | /
O=C(CSc1nccn1Cc1ccc(Cl)cc1)Nc1ccc2c(c1)OCCO2 | 42.0* | / | / | / | / | /
CCCCC(=O)NC1CCN(CCOC)CC1 | -15.0 | / | / | / | / | /
Cc1cccc(-n2c(N)c(C(=O)NCCN3CCOCC3)c3nc4ccccc4nc32)c1 | 4.6 | / | -5.1 | / | 0.1 | -6.1
Cc1ccc(S(=O)(=O)N=C(NC(=S)Nc2c(C)n(C)n(-c3ccccc3)c2=O)c2ccccc2)cc1 | -0.7 | / | / | / | / | /
Cc1ccc(-c2nc(C(=O)NCCCN(C)C)cc3c2[nH]c2ccccc23)cc1 | -1.1 | 8.8 | -21.8 | 28.2* | -2.5 | 81.7
CC(C)OC(=O)/C(=C\c1ccc2c(c1)c1ccccc1n2C)NC(=O)c1ccccc1 | -3.7 | 20.6 | -32.4 | 1.7 | -1.6 | -11.5
O=C(Nc1nc(-c2cc(Cl)sc2Cl)cs1)c1ccc(Br)s1 | 43.6*! | 8.0 | 0.3 | 2.1 | 1.4 | 3.0
Cn1cc(C(=O)N/N=C/C=C/c2ccccc2)ccc1=O | / | 39.9* | 3.0 | -4.1 | -0.7 | -1.4
CC1CCCC(C)N1N=Cc1ccc(N(C)C)cc1 (stereo not given) | 2.1 | / | / | / | / | /
Cn1c(=O)c2c(nc(N/N=C/c3cccs3)n2C)n(C)c1=O | i | 25.3 | -4.6 | -6.0 | 1.5 | -13.8
OCc1ccc2ccccc2c1 | -12.0 | / | / | / | / | /
C=CCNc1nc(N)c(C(=C(C#N)C#N)c2ccc(Br)cc2)s1 | -19.5 | 13.5 | -10.0 | 125.9* | 0.7 | -4.9
COC(=O)/C=C1/S/C(=N/N=C/c2ccco2)NC1=O | / | 21.5 | 12.3 | -6.2 | -2.7 | 93.6
COc1ccc(/C=N/Nc2nc(C)c([N+](=O)[O-])c(N(C)c3ccccc3)n2)cc1OC | / | 45.5* | -0.8 | -3.4 | 1.9 | 4.7
COc1ccc(/C=N\NC(=O)c2cc3c(ccc4ccccc43)o2)cc1O | / | 39.2* | / | 8.7 | -2.6 | 0.7
O=C(NCC1(c2cccs2)CC1)c1ccc(F)cc1F | -16.0 | / | / | / | / | /
COc1ccc(-c2c(C#Cc3ccsc3)c3cc(-c4ccc5[nH]ccc5c4)ccc3n2C)cc1 | -25.8 | 47.1* | 1.1 | 18.5 | -0.1 | -1.6
SMILES | SSB-PriA inh | GDH-TPI inh | Rv3671c protease | FBA Mtb inh | Mtb UGM inh | Mtb bLac sens
C=CCn1c(-c2ccc(OC)cc2)cnc1SCC(=O)Nc1cccc(Cl)c1 | 39.0* | / | / | / | / | /
CCN(CC)c1ccc(C=NNC(=O)c2ccoc2C)c(O)c1 | 3.2 | / | / | / | / | /
CCOC(=O)C1CCN(Cc2ccccc2C(F)(F)F)CC1 | -17.1 | -4.7 | 1.6 | 4.4 | -0.2 | -9.5
COc1cc(C2Nc3ccccc3C(=O)N2NS(C)(=O)=O)ccc1O (stereo not given) | -3.2 | 11.9 | 10.8 | 7.7 | 5.6 | -7.1
COc1ccc(-c2ccc(N3CCN(C(=O)c4ccccn4)CC3)nn2)cc1OC | -2.0 | / | / | / | / | /
Cc1cc(C)cc(N=c2c([N+](=O)[O-])nn(-c3ccc(Cl)cc3)n2O)c1 | 51.4* | 14.8 | -20.7 | -2.4 | 0.0 | 17.0
OCCNc1nc(Nc2ccccc2)c2nccnc2n1 | -8.0 | / | / | / | / | /
COc1ccc(C=NN=C2NC(=O)C(c3ccccc3)S2)c(OC)c1 (stereo not given) | -4.6 | / | / | / | / | /
CCc1cc(N2CCOCC2)cc2c1[nH]c1ccccc12 | 37.2 | -1.9 | -3.1 | 96.0* | 2.0 | ?
COc1cccc(OC)c1C(=O)Nc1cccc(N2CCCC2=O)c1 | -10.0 | / | / | / | / | /
Cc1cc(=O)oc2cc(OCC(=O)N3CCN(C(C)c4ccccc4)CC3)c(Cl)cc12 (stereo not given) | 7.7 | 3.2 | 2.9 | + | -0.1 | 0.2
CN(NC1OC(=O)c2ccccc21)c1ccc(Cl)cc1[N+](=O)[O-] (stereo not given) | 0.5 | 38.8* | -2.4 | -3.1 | 1.4 | -0.5
Oc1ccc(C=Nc2ccccc2-c2nc3ccccc3[nH]2)cc1 | -19.9 | 19.9 | 0.8 | + | -1.7 | 1.1
CS(=O)(=O)N1CCC(C(=O)N(Cc2ccccn2)c2nc3ccc(F)cc3s2)CC1 | 1.0 | / | / | / | / | /
CC(C)CNC(=S)N(CCN(C)C)Cc1cc2cc3c(cc2[nH]c1=O)OCO3 | -7.6 | 25.1 | -4.0 | 10.6 | -0.7 | -6.3
Cc1ccc(S(=O)(=O)Oc2ccccc2/C=N/O)cc1 | / | -8.2 | -5.2 | -4.1 | 1.8 | -0.6
CCOc1ccc(NC(=O)CSc2nccn2C)cc1 | 4.7 | 10.8 | -0.9 | 0.6 | 5.8 | -2.3
CC(CC(=O)Nc1ccc2c(c1)c(=O)n(C)n2Cc1ccc(F)cc1)c1ccccc1 (stereo not given) | / | 1.8 | / | 129.5* | / | /
Cn1c(=O)c2cc(NC(=O)NCCc3cccs3)ccc2n1Cc1ccccc1 | / | 13.7 | / | 140.7* | / | /
CN(C)C(=O)C1CCNCC1 | 39.0* | / | / | / | / | /
O=C(Cc1cccs1)NCCOc1ccc(F)cc1 | -5.0 | / | / | / | / | /
O=c1c2c(nc3n1CCCCC3)-c1ccccc1CC21CCCC1 | -7.7 | -0.8 | -10.5 | 0.9 | 1.8 | 17.0
COc1ccc(OC)c(C2C(C(=O)c3cc4ccccc4o3)=C(O)C(=O)N2c2cc(C)on2)c1 (stereo not given) | -11.0 | 17.4 | 5.4 | -0.3 | 0.0 | 36.2
N=c1c(C(=O)NCC2CCCO2)cc2c(=O)n3ccccc3nc2n1Cc1cccnc1 (stereo not given) | -10.6 | 15.7 | 2.2 | + | 2.9 | 0.5
COc1nccnc1O[C@H]1CCCN(C(=O)CC2CC2)C1 | -17.0 | / | / | / | / | /
SMILES | SSB-PriA inh | GDH-TPI inh | Rv3671c protease | FBA Mtb inh | Mtb UGM inh | Mtb bLac sens
O=C(Cn1[nH]c(=O)ccc1=O)Nc1nc(-c2ccccn2)cs1 | 97.3* | / | / | / | / | /
O=C(C(=O)c1cc(Br)ccc1O)c1cc(Br)ccc1O | 0.6 | 12.4 | / | -2.5 | / | /
CC[N+]1=C(C)C(C)(C)c2cc(C)ccc21 | 52.3* | 0.7 | -320.5 | 4.0 | -3.1 | -6.4
Cc1cccc2sc(N(CCCN(C)C)C(=O)c3sc4ccccc4c3Cl)nc12 | 40.4*! | -9.9 | 0.1 | -1.0 | 0.1 | -10.5
CCn1cc(/C=C(\NC(=O)c2ccccc2Cl)C(=O)N2CCN(C)CC2)c2ccccc21 | 1.4 | 39.1* | / | 0.3 | / | /
CCC(c1nnnn1Cc1ccc(F)cc1)N(CCCO)Cc1cc2cc3c(cc2[nH]c1=O)OCO3 (stereo not given) | -14.3 | 34.8* | 3.1 | 13.3 | 1.3 | -9.1
Cc1cc(NC2CCCC2)n2ncc(-c3ccccc3)c2n1 | -62.0 | 7.2 | -3.9 | 17.2 | 3.8 | 11.7
COc1ccc(OC)c(/C=N/NC(=O)Cn2ccnc2C)c1 | i | 14.2 | 10.1 | 165.4* | -3.0 | -5.7
Cc1cccc(C2=NN(c3ccc(Br)cc3)[C@@H](C(=O)N3CCOC3=O)[C@@H]2c2ccc(Cl)cc2)c1 | -19.4 | 0.9 | / | 70.2* | / | /
